About 14,000 (4.5%) of roughly 310,000 compounds showed an effect of 50% or more. Effects have a minus sign here. The sample holds strong results, similar compounds and a random draw of the others, so the mix is not that of the screen.
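Also: peak tail current of the secondary pulse compared with the same well before compound.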

This assay deals with human ether-à-go-go-related gene (hERG) potassium channel (human, UniProt Q12809). The experiment in a line: primary screen, population patch clamp on CHO cells stably expressing hERG; higher = less effect of the substance.
Sequence of human ether-à-go-go-related gene (hERG) potassium channel (Q12809 whole entry, looked up): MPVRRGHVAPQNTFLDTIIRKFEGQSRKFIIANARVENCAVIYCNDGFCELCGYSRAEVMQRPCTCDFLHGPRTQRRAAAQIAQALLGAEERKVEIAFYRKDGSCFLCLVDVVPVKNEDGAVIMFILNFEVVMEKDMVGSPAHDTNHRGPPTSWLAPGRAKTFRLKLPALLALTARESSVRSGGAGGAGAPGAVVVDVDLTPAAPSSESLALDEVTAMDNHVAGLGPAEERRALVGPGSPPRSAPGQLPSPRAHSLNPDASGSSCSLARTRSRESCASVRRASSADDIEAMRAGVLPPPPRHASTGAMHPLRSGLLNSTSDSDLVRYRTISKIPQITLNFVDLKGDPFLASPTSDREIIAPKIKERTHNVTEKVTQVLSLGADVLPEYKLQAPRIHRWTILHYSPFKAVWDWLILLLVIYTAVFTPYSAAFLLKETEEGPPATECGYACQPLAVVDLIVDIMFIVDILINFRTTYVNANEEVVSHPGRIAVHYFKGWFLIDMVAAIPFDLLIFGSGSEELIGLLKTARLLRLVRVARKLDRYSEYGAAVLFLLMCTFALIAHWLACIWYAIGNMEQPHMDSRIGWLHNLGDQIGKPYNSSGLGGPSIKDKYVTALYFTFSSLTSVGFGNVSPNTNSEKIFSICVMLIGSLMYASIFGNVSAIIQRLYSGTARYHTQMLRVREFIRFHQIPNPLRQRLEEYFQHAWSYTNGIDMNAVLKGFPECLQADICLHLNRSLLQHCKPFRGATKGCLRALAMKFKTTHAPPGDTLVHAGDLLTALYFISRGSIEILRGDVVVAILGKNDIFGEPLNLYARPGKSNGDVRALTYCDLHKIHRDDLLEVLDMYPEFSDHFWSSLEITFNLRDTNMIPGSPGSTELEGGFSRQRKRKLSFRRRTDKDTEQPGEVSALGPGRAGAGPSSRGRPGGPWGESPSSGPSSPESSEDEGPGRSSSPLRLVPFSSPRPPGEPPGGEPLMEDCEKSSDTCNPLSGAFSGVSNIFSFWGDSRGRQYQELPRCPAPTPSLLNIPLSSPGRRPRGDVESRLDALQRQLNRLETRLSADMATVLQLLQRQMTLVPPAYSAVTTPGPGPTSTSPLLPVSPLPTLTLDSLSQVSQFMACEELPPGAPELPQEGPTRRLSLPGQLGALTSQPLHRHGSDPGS
With `O=C(Nc1ccc2c(c1)OCCO2)C1CCC1`, the “hERG current change (%, negative = inhibition) at 10uM” value is recorded as 7.7%. For `CCCCn1c(SCC(=O)NC2CCCC2)nc2ccccc2c1=O` the value was -4.43%; for `Cc1nc(N2CCN(C(=O)c3ccco3)CC2)c2c3c(sc2n1)CCCC3`, -64.1%. With `COc1cccc(C2CCCN2Cc2nc(-c3sccc3C)oc2C)c1` (stereo not shown) the figure was 20.6%; with `O=S(=O)(NCc1ccc(C(F)(F)F)cc1)c1ccc(-n2cnnn2)cc1`, -22.2%. With `COCC(C)N1CCC(Oc2ccc(C(=O)N3CCCC3)cc2)CC1` (stereo not shown) the figure was 5.11%. For the compound `CCCOc1cccc(C2C(C(=O)c3ccc(C)o3)=C(O)C(=O)N2CCN2CCOCC2)c1` (stereo not shown), the “hERG current change (%, negative = inhibition) at 10uM” value is recorded as 10.5%. For the compound `C=CCn1c(O)c(C(C)=NC2CCN(Cc3ccccc3)CC2)c(=O)[nH]c1=O`, the “hERG current change (%, negative = inhibition) at 10uM” value is -55.7%. With `CCc1ccc(-n2cc(-c3ccc(F)cc3)[n+]3c2SCCC3)cc1.[Br-]`, the “hERG current change (%, negative = inhibition) at 10uM” value is recorded as -71.7%. `CCOC(=O)C1CCCN(c2nc3c(C)cccn3c(=O)c2/C=C(\C#N)C(=O)NCc2ccco2)C1` (stereo not shown): the “hERG current change (%, negative = inhibition) at 10uM” value worked out at -49.7%. For the compound `Cc1ccc(Cn2c(SC3CCOC3=O)nc3ccccc3c2=O)cc1` (stereo not shown), the “hERG current change (%, negative = inhibition) at 10uM” value is -42.9%. Regarding `Cc1cccc(N2CCN(c3cc(C)nc4nnnn34)CC2C)c1` (stereo not shown), the “hERG current change (%, negative = inhibition) at 10uM” value is given as -53.1%.

With `COC(=O)c1ccc(N2CCN(C)CC2)c([N+](=O)[O-])c1`, the “hERG current change (%, negative = inhibition) at 10uM” value was -63.4%. With `CCSC1=C(C#N)C(c2ccc3c(c2)OCO3)C2=C(CCCC2=O)N1` (stereo not shown) the figure was -23.4%. For `COc1ccc(S(=O)(=O)NCC2CCCN(C(=O)CCC(F)(F)F)C2)cc1` (stereo not shown), the “hERG current change (%, negative = inhibition) at 10uM” value is recorded as 2.06%. For `O=C(CSc1nnc(-c2ccccc2)c(-c2ccccc2)n1)NC1CCS(=O)(=O)C1` (stereo not shown), the “hERG current change (%, negative = inhibition) at 10uM” value came to 17.3%. Regarding `O=C(CN1CCN(S(=O)(=O)c2ccc(Br)cc2)CC1)N/N=C/c1ccco1`, the “hERG current change (%, negative = inhibition) at 10uM” value is -56.9%.

On to `Cc1nc2cc(-c3cccc(F)c3)nn2c(C)c1CCC(=O)NC(C)c1ccc2c(c1)OCCO2` (stereo not shown), for which the “hERG current change (%, negative = inhibition) at 10uM” value is reported as -44.6%. For `N#Cc1c2c(nc(N)c1-c1ccccc1)CCCCC2` the value was 7.02%; for `Cc1cc(C)cc(OCC(=O)NC(C)c2ccccc2)c1` (stereo not shown), 15.2%.

`Cc1cccc(-c2noc(-c3ccno3)n2)c1`: the “hERG current change (%, negative = inhibition) at 10uM” value is listed as -53%. With `CCc1ccc(C(=O)COC(=O)C2CCN(c3ccc(C(F)(F)F)cn3)CC2)cc1` the figure was -18%. For the compound `CCCN1CCN(CCCNC(=O)c2ccc3c(Cl)c4c(nc3c2)CCCC4)CC1`, the “hERG current change (%, negative = inhibition) at 10uM” value is -61.1%. With `COc1ccc(C(CNC(=O)c2ccc(-c3cccc(C(F)(F)F)c3)o2)N2CCOCC2)cc1` (stereo not shown) the figure was -6.09%; with `O=C(c1ccccc1)c1n[nH]c(-c2ccccc2)cc1=O`, 30.9%; with `COc1cccc(-n2nc(C(=O)N3CC(C)CC(C)C3)c3ccccc3c2=O)c1` (stereo not shown), 3.43%. On to `Cc1ccc(CNC(=O)CN2C(=O)COc3ccc(S(=O)(=O)N4CCCCC4)cc32)o1`, for which the “hERG current change (%, negative = inhibition) at 10uM” value is listed as 16%. For `CCC(C(=O)NC1CC1)n1nc(C)c2c(C)n(-c3ccc(C)cc3)nc2c1=O` (stereo not shown) the value was -62%; for `O=c1c2cc(NC(=S)NCCN3CCCCCC3)ccc2nc2n1CCCCC2`, -1.38%; for `COc1ccc(/C=C/C(=O)c2ccccc2O)cc1CN1CCOCC1`, -17.7%.

With `O=C(c1ccc(Cl)c(Cl)c1)N1CCC(=O)N(C(CO)Cc2ccccc2)CC1` (stereo not shown), the “hERG current change (%, negative = inhibition) at 10uM” value turned out to be 5.42%. In the case of `O=C(CSc1cccc2cccnc12)N/N=C/c1cccc(O)c1`, the “hERG current change (%, negative = inhibition) at 10uM” value was found to be 2.95%. For `CCN(CC)S(=O)(=O)c1ccc(C(C)NC(=O)C2CCCN2C(=O)c2cccs2)cc1` (stereo not shown) the value was -15.5%.

`Nc1nonc1-n1nncc1-c1ccccc1`: the “hERG current change (%, negative = inhibition) at 10uM” value is 1.98%. For `Cc1cc(=O)[nH]c(N/N=C/C(C)c2ccccc2)n1` (stereo not shown) the value was 7.54%; for `Nc1nc(Cl)cc(Sc2ccc3ccccc3c2)n1`, 14.1%; for `O=C(CCS(=O)(=O)Cc1ccccc1)N1CCN(Cc2ccccc2)CC1`, -22.1%.

With `O=C(NC(=S)NCCCN1CCOCC1)c1ccc([N+](=O)[O-])cc1`, the “hERG current change (%, negative = inhibition) at 10uM” value is listed as -33.4%.

Take `CCOc1cccc2sc(N(CCN(CC)CC)C(=O)c3cccc([N+](=O)[O-])c3)nc12.Cl`: the “hERG current change (%, negative = inhibition) at 10uM” value is listed as -75%.

In the case of `Cc1cc(C)c(OCCCNC2CCCC2)c(Br)c1.O=C(O)C(=O)O`, the “hERG current change (%, negative = inhibition) at 10uM” value turned out to be -34.5%.

For `CCn1cc(C(=O)N2CC(C)CC(C)C2)c(=O)c2cc(S(=O)(=O)N(C)C)ccc21` (stereo not shown), the “hERG current change (%, negative = inhibition) at 10uM” value is -8.98%. With `CC(NC(=O)c1ccc(F)cc1Cl)C1CC2CCC1C2` (stereo not shown) the figure was 4.99%; with `CC(C)c1ccc(O)c(NC(=O)c2cccnc2)c1`, 6.07%. As to `CCn1c(SCc2nc(-c3ccccc3)no2)nc2ccccc21`, the “hERG current change (%, negative = inhibition) at 10uM” value is -24.6%. For `COc1ccc(NC(=O)CCCNS(=O)(=O)c2cccs2)cc1` the value was 2.91%; for `CCCCCCn1c(CN2CCCC(C)C2)nc2c1c(=O)n(C)c(=O)n2C` (stereo not shown), -58.1%.

Consider `CCOc1ccccc1NC(=O)C(C)CC` (stereo not shown), for which the “hERG current change (%, negative = inhibition) at 10uM” value came out at -6.76%. As to `Cc1ccc(CN2CCN(/N=C/c3ccc(Cl)c([N+](=O)[O-])c3)CC2)cc1`, the “hERG current change (%, negative = inhibition) at 10uM” value worked out at -4.43%. Take `CCN(CC)CCNc1cc(C)c(C#N)c2nc3ccccc3n12`: the “hERG current change (%, negative = inhibition) at 10uM” value was determined as -20.6%. With `O=C(Cn1cc[n+](CC(=O)c2ccccc2)c1)c1ccccc1.[Br-]` the figure was 0.024%. With `COc1ccc(CCNC(=O)c2ccc3c(c2)NC(=O)C(CSCc2cc(C)ccc2C)N3)cc1OC` (stereo not shown) the figure was 12.2%; with `CC(C)(C)c1ccc(S(=O)(=O)/N=C2\C=C(NS(=O)(=O)c3ccccc3)C(=O)c3ccccc32)cc1`, -2.61%. With `COc1ccccc1N1CCN(C(=O)c2ccc(Cn3c(=S)[nH]c4cc5c(cc4c3=O)OCO5)cc2)CC1` the figure was 21.3%. With `COc1cc(C)c(Br)cc1S(=O)(=O)NCc1ccccc1`, the “hERG current change (%, negative = inhibition) at 10uM” value is on record as 12.9%. With `O=C(CN1C(=O)C2CCCCC2C1=O)N1CCN(c2ccc(F)cc2)CC1` (stereo not shown) the figure was -12.2%.

With `O=c1oc2ccccc2cc1-c1cn2ccccc2n1`, the “hERG current change (%, negative = inhibition) at 10uM” value is 11.9%. For `Cc1nc(N2CCN(Cc3nc4ccccc4[nH]3)CC2)c2oc3ccccc3c2n1` the value was -52.1%; for `CC(C)(C)n1nnnc1C(c1cccs1)N(Cc1cccnc1)Cc1ccccc1Cl` (stereo not shown), -11.4%. For `O=[N+]([O-])c1cccc(/C=N/Nc2ncc(Br)cn2)c1` the value was 19.6%; for `OC(CN1CCN(c2ccccc2F)CC1)c1ccc(F)cc1` (stereo not shown), -19.3%; for `Nc1ccccc1SC1CC(=O)N(c2ccc3c(c2)OCO3)C1=O` (stereo not shown), 14.7%. For `CCN(CC)CCN(C)Cc1nc(C(c2ccccc2)c2ccccc2)no1`, the “hERG current change (%, negative = inhibition) at 10uM” value is -57.7%. For `O=C(CSc1nnc(-c2ccccc2F)o1)N1CCNC1=O` the value was -32.1%; for `O=C(Nc1ccc(Cl)cn1)c1ccc(Br)c(S(=O)(=O)N2CCCCC2)c1`, 18.7%. With `O=C(NCC1CCCO1)c1cc(S(=O)(=O)N2CCOCC2)ccc1Cl` (stereo not shown), the “hERG current change (%, negative = inhibition) at 10uM” value is given as 16.5%. With `Cc1cc(C)cc(N(C(=O)CNC(=O)c2ccco2)C(C(=O)NC2CCCCC2)c2ccncc2)c1` (stereo not shown) the figure was -10%.

On to `Cn1c(SCC(=O)NC2CC2)nnc1-c1cccc(NC(=O)c2ccccc2F)c1`, for which the “hERG current change (%, negative = inhibition) at 10uM” value is -3.11%. With `CCN1CCN(c2cc(C)c3cc(NC(=S)NCc4cccs4)ccc3n2)CC1` the figure was -59.7%; with `c1ccc(Cn2nc(-c3ccccc3)nc2-c2ccccc2)cc1`, -2.5%. With `Cn1c(C(=O)N2CCCC(C(=O)NCc3cccs3)C2)cc2sccc21` (stereo not shown) the figure was -16.1%. `COc1ccccc1CC(=O)Nc1ccc(O)cc1C(=O)O`: the “hERG current change (%, negative = inhibition) at 10uM” value came to 0.828%. Consider `Cl.O=C(NCCCN1CCOCC1)c1ccc(Cl)c(S(=O)(=O)N2CCCCCC2)c1`, for which the “hERG current change (%, negative = inhibition) at 10uM” value is reported as -50.6%. Regarding `CSc1ccc(S(=O)(=O)N(CC(=O)NCc2ccccn2)c2ccc(C)cc2)cc1`, the “hERG current change (%, negative = inhibition) at 10uM” value is -59.3%.

As for `COc1ccc([C@@H]2CC=C(C(=O)O)[C@H](c3ccc(F)cc3)N2S(=O)(=O)c2ccc(Cl)cc2)cc1`, the “hERG current change (%, negative = inhibition) at 10uM” value turned out to be 27.2%. `CCC1=NN2C(=N)/C(=C/c3cc(C)n(-c4ccccc4)c3C)C(=O)N=C2S1`: the “hERG current change (%, negative = inhibition) at 10uM” value was 16.2%. For `COc1ccc(-c2nc(CS(=O)CC(=O)NCc3cccnc3)c(C)o2)cc1OC` (stereo not shown) the value was -2.9%. For `COc1ccc(-c2nn(-c3ccccc3)cc2/C=C2/SC(=S)N(CCCC(=O)O)C2=O)c(C)c1` the value was 26%. For `COc1ccc2nc(N3CCCC3)[nH]c2c1.Cl` the value was -15.7%; for `COCCNCC(=O)N1CCCCCC1.O=C(O)C(=O)O`, -24.6%. Take `COc1ccccc1COn1c(=O)c(-c2ccco2)[n+]([O-])c2ccccc21`: the “hERG current change (%, negative = inhibition) at 10uM” value was 5.96%. For `COc1ccccc1C(=O)N/N=C/C(C)=C/c1ccccc1` the value was -73.8%; for `CCN1CCN(Cc2ccc(OC)c(OCc3ccccc3)c2)CC1`, -41.9%; for `O=C(Nc1nc2ccccc2[nH]1)c1ccc(Cl)c([N+](=O)[O-])c1`, 0.857%. For `CC(=O)c1ccc(OCC(=O)N(C2CCCCC2)C2CCS(=O)(=O)C2)cc1` (stereo not shown) the value was -2.18%; for `Cc1cccc(NC(=O)[C@H](Cc2ccccc2)NC(=O)[C@@H]2Cc3ccccc3CN2)c1`, -0.0161%; for `O=C(NCc1ccccc1)C1=C[C@@H](c2csc3ccccc23)C[C@@H](OCCCCO)O1`, -69%.

Consider `O=C(COC(=O)C1CC(=O)N(Cc2ccccc2)C1)Nc1ccccc1F` (stereo not shown), for which the “hERG current change (%, negative = inhibition) at 10uM” value is on record as 7.39%. With `CCOc1ccc(C(=O)NC(C(=O)NCCc2ccc(OC(F)F)cc2)C(C)C)cc1` (stereo not shown), the “hERG current change (%, negative = inhibition) at 10uM” value is listed as -62.6%.
